Compound activity: PubChem, National Center for Advancing Translational Sciences (NCATS)
FUS suppressor – qHTS for Suppressors of FUS Proteinopathy: Primary screen using FUS-linked yeast assay. S. cerevisiae FUS-expressing, growth rescue, OD600, 24 h. Potency, µM (titrated, usually from 76.6 µM), actives largely listed as activators. actives 0.24% (n = 390,000);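 also: plate controls were DMSO vehicle for no effect and reference control for full effect; nearly all actives have a fitted effect of over 55% in size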
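Cultures pregrown in 2.5% raffinose medium are shifted to minimal medium containing 2% galactose to express toxic FUS. Compounds are tested at several concentrations. After 24hr at 30C, growth is quantified at 600 nm absorbance.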
TDP-43 yeast inh – qHTS of TDP-43 Inhibitors; TDP-43 expressing yeast growth rescue, BacTiter-Glo, 24 h; Potency, µM (doses to about 46.1 µM), for the others: at the highest dose growth rescue (activation), most hits filed as activators; actives 1.8% (n = 410,000); also: % of control where 0% means no effect; nearly all actives have a fitted effect of over 50% in size
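Galactose-induced TDP-43 yeast, OD600=0.02, compound pinned; 24 hr, 30 deg C; BacTiter-Glo luminescence for growth. Inhibitors of TDP-43 toxicity read as activators.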
Abeta rescue – qHTS for compounds that reverse cellular toxicity of Amyloid beta (A-beta) peptide in yeast: Primary Screen. yeast expressing A-beta42, growth rescue, OD600, 48 h; response scale: 0% DMSO, 100% iron-clioquinol control. Potency, µM (titrated, usually from 46.1 µM), actives largely listed as activators. actives 0.063% (n = 410,000); also: nearly all actives have a fitted effect of over 55% in size
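Yeast growth medium received pinned compounds, then yeast cells expressing toxic A-beta were added; plates incubated at 30 C for 48 hr. Growth read as absorbance at 600 nm, normalized to DMSO and equimolar FeCl3 plus clioquinol controls.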
aSyn yeast inh – qHTS of alpha-syn Inhibitors; Yeast expressing alpha-synuclein, growth rescue, BacTiter-Glo, 24 h; actives 0.14% (n = 370,000); Potency, µM (top dose mostly 46.1 µM), inactives show top-dose growth rescue (activation), usual class: activators; also: % of control where 0% means no effect; nearly all actives have a fitted effect of over 65% in size
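Rescue of yeast growth: cells expressing toxic alpha-synuclein, induced in galactose at OD600 0.02, incubated with compound 24 h at 30 C. ATP luminescence quantified growth; inhibitors of toxicity appear as activators.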
* hit, by the source's call; i = inactive; ? = inconclusive; / = no result given; [ ] = remark or other dose. Rows were chosen to be rich in hits. Some 2.1% of all compounds tested hit in one or more screens of this group. Calls follow the shape of the dose curve; as a rule, active = well fitted curve in the direction sought with a large enough effect; inconclusive = small, poorly fitted or top-dose-only effect, or another doubt; inactive = no such curve, though single readings can be large; an effect the other way counts as inactive or inconclusive. Potency is read from the fitted curve at half-maximal effect.

SMILES	FUS suppressor	TDP-43 yeast inh	Abeta rescue	aSyn yeast inh
O=C(N/N=C\c1cccc([N+](=O)[O-])c1O)C1COc2ccccc2O1 (configuration not stated)	i	11.2µM*	i	6.31µM*
Nc1ccc(C#Cc2ccccc2)cc1	i	14.1µM*	i	4.9%
COc1ccc(/C=C/C(=O)OCCNC(=O)c2ccncc2)cc1OC	i	12.6%	?	3.9%
Cc1cccc(Cn2cccc2CNS(=O)(=O)c2ccccc2F)c1	i	20µM*	i	/
Cc1c(NC(=O)C2CCCN(S(=O)(=O)c3ccc(Cl)s3)C2)c(=O)n(-c2ccccc2)n1C (configuration not stated)	i	/	/	/
S=C(NCCCc1ccccc1)Nc1ccccc1	i	29.3%	20µM*	7.4%
CC1C(=O)N(Cc2cn(CCC3OCCO3)nn2)CCS(=O)(=O)N1Cc1ccc(-c2ccc(Cl)c(Cl)c2)cc1 (configuration not stated)	?	15.8µM*	i	26.2%
COC(=O)[C@@]12CCCCC=C1N(CCc1ccc(Cl)cc1)C(=O)[C@H]2CC(=O)NCC12CC3CC(CC(C3)C1)C2	i	/	/	/
O=S(=O)(NCCc1csc(-c2cccnc2)n1)c1ccc2c(c1)OCCO2	i	21.7%	i	-20.5%
Cc1ccc(CSCC(=O)N2CCN(c3cc(Cl)ccc3C)CC2)cc1	i	17.8µM*	i	/
CC1=NNC(=O)/C1=C\c1cn(-c2ccccc2)nc1-c1ccc(F)cc1	?	11.2µM*	i	-70.5%
O=C(O)c1ccc(C=Nn2c(-c3ccc(F)cc3)n[nH]c2=S)cc1	i	/	/	/
O=C(CCl)N1c2ccccc2Sc2ccc3ccccc3c21	i	5.01µM*	i	18.3%
CCc1ccc(OCC(=O)Nc2ccc3c(c2)COC3=O)cc1	i	12.6µM*	i	4.9%
COC(=O)c1ccc(NC(=O)CC2C(=O)N(c3cccc(OC)c3)C(=O)N2Cc2ccco2)cc1 (configuration not stated)	i	4.8%	i	/
O=S(=O)(c1cccc2nonc12)N1CCN(c2ccccc2F)CC1	i	19.2%	i	5.9%
CC1(C(=O)NCCCNc2ncc(C(F)(F)F)cc2Cl)C=CCN1C(=O)c1ccccc1 (configuration not stated)	i	19.4%	i	0.5%
Cn1cnc2c1c(=O)n(Cc1ccc(Cl)cc1Cl)c(=O)n2C	i	22.4µM*	i	14.3%
COc1ccc(-c2noc(=O)n2Cc2ccc(F)cc2Cl)cc1	i	?	i	20.6%
CCn1c2ccccc2c2cc(NC(=O)COC(=O)c3cccc(F)c3)ccc21	i	/	/	/
CC(C)CC(COCc1ccc(Cl)cc1)N1CCN(C(=O)c2cccc(C(F)(F)F)c2)CCC1=O (configuration not stated)	31.6µM*	20.5%	i	11.3%
N#Cc1ccc(-c2ccc(OCC(=O)NCCCN3CCCC3=O)cc2)cc1	i	12.6µM*	i	-11.8%
COCCCN1C(=O)[C@H](CC(=O)NCC2CCCCC2)[C@]2(C(=O)OC)CCCCC=C12	i	/	/	/
Clc1ccc(-c2nnc(C3CC3)o2)cc1	i	6.7%	i	7.7%
CCCCCS(=O)(=O)c1oc(-c2cccs2)nc1S(=O)(=O)c1ccc(C)cc1	i	11.2%	i	/
SMILES	FUS suppressor	TDP-43 yeast inh	Abeta rescue	aSyn yeast inh
CCc1cccc(C)c1NC(=O)c1cnn(-c2ccc(OC)cc2)c1C1CCN(C(=O)OC(C)(C)C)CC1	22.4µM*	6.1%	i	/
CCN(CC)c1ccc2c(C)cc(=O)oc2c1	i	12.2%	i	6.6%
O=c1c2ccccc2n(Cc2ccco2)n1[C@@H](Cc1ccccc1)Cn1cc(-c2ccc(-c3ccccc3)cc2)nn1	17.8µM*	/	/	/
CC1CCCC(NC(=O)COC(=O)c2cccs2)C1C (configuration not stated)	i	11.2µM*	?	9.9%
COc1cccc(/C=C2\CC3(OC(=O)C4CCCC4)CCCN2C3)c1 (configuration not stated)	i	/	/	/
Clc1ccc(-c2n[nH]c3c2CCC3)cc1Cl	i	20µM*	i	-8.1%
CCOC(=O)N1CCC(N2Cc3cccc(C(=O)Nc4ccc(CC)cc4)c3C2=O)CC1	i	25.1µM*	i	14.4%
NCCC(=O)Nc1ccc(Cl)cc1C(=O)c1ccc[nH]1	i	/	/	/
O=C(COC(=O)c1c2ccccc2cc2ccccc12)NCC(F)(F)F	/	15.8µM*	i	18.1%
N#Cc1cc([N+](=O)[O-])c2sc(C(N)=O)[n+]([O-])c2c1	/	/	/	-1.1%
Cc1ccc(C)c(C(=O)CSc2nnnn2-c2cccnc2)c1	i	11.2µM*	i	10.1%
CC1(C)Oc2ccc(NC(=O)C3COc4ccccc4O3)cc2O1 (configuration not stated)	i	10µM*	i	-27.8%
COc1ccc(CNC(=O)C2(CC3CC(c4ccccc4)=NO3)CCN(C(=O)Cc3ccc(F)cc3)CC2)cc1 (configuration not stated)	i	8.1%	i	5.3%
COC(CNC(=O)[C@H](Cc1ccccc1)NCC(=O)NC1CCCCC1)OC	i	/	/	/
COc1ccc(CCn2c(=S)[nH]c(=O)c3nccnc32)cc1OC	/	/	/	-1.2%
CSc1ncc(Cl)c(C(=O)Nc2cccc(Cl)c2)n1	i	22.4µM*	i	9.9%
O=[N+]([O-])c1cccc(-c2ccc(/C=N/NC(=S)Nc3cccc(F)c3)o2)c1	i	17.8µM*	?	-6.6%
COc1ccc(Cn2c(CO)cnc2SCc2ccc(C)cc2)cc1	i	3.9%	i	/
O=C(Nc1nccs1)C1(c2ccc(Cl)cc2)CC1	i	18.6%	i	-0.7%
COc1ccccc1N1CCN(C(=O)COc2ccccc2C#N)CC1	i	?	i	/
CC1=NNC(=O)/C1=C\c1cn(-c2ccccc2)nc1-c1cccs1	?	-66.7%	i	-62.5%
COc1ccc(OC)c(C2=CC(=O)C[C@H](c3ccc(F)cc3)C2)c1	i	?	i	14.8%
O=C(NCC(c1ccccc1)c1ccccc1)[C@H](Cc1ccccc1)NC1(C(=O)NC2CCCCC2)CCOCC1	i	/	/	/
CCCNC(=O)C1(C)CCCN(C(=O)C2(c3ccc(Cl)cc3)CCCC2)C1 (configuration not stated)	i	35.5µM*	i	6.0%
N/C(CC1CC1(Cl)Cl)=N\OC(=O)c1ccccc1 (configuration not stated)	i	17.8µM*	i	-35.2%
Cc1ccc(C2OC(=O)c3ccccc32)cc1 (configuration not stated)	/	35.5µM*	i	1.8%
CCn1nc(C)c2c(-c3ccccc3)cc(=O)n(C(C)C(=O)NCc3ccccc3OC)c21 (configuration not stated)	?	10µM*	i	/
Nc1c(Nc2ccccc2)c2ccccc2oc1=O	i	?	i	17.8µM*
C=CCc1ccccc1OCC(O)CNC1CCCC1 (configuration not stated)	i	8.7%	i	16.2%
